How the values were obtained:
Experiment in all cases: log2 ratio of Biotin-Ahx-Ub-VS probe labelling (fragment/DMSO); higher = less target engagement (more negative = stronger competition), active = hit call of the paper (q ≤ 0.05, log2 ratio ≤ -1)
Details in all cases: compound concentration: 200 uM; treatment time: 3 h
USP42 = biological target: T1, USP42 (UniProt Q9H9J4)
T1 sequence (whole entry): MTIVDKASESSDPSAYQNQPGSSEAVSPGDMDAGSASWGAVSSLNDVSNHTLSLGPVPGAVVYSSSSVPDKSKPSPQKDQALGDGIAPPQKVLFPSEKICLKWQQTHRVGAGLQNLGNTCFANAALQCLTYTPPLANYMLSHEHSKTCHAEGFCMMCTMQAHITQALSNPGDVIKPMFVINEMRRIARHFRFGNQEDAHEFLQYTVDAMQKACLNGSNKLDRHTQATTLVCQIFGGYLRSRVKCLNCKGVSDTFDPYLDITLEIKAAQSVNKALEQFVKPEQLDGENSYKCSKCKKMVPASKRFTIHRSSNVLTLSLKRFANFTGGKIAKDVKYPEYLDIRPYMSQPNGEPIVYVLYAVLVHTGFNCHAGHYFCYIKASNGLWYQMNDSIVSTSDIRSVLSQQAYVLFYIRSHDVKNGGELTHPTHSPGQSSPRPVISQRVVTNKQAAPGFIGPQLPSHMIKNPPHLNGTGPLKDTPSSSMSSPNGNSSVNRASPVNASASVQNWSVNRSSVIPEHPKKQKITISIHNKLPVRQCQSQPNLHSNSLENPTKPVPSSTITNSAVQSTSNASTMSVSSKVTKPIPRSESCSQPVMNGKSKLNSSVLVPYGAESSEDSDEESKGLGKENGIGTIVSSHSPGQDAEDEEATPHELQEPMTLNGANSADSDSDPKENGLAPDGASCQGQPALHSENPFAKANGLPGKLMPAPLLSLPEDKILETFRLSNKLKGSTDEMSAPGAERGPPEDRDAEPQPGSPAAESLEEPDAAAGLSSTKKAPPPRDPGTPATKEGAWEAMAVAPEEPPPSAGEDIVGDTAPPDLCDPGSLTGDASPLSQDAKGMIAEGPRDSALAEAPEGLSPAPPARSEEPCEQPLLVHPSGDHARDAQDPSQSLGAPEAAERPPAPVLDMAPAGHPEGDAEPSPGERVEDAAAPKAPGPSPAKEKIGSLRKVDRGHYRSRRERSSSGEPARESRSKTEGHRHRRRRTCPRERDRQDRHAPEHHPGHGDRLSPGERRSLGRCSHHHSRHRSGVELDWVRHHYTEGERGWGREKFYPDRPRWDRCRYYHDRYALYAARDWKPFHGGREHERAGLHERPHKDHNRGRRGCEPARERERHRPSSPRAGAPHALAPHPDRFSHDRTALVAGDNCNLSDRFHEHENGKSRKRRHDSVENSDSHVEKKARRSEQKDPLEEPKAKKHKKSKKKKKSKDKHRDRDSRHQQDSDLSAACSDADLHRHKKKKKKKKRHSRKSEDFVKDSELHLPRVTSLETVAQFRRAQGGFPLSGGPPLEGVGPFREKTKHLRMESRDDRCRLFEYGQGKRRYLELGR
In short: (§1)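 Labelled DUBs from HEK293T lysate were NeutrAvidin-enriched, digested with LysC and trypsin, and run by diaPASEF LC-MS/MS. Before that, each 495 µg sample in Tris/CHAPS/IGEPAL buffer with protease inhibitors was treated in triplicate with fragment at 200 µM or vehicle for 3 h, then with Biotin-Ahx-Ub-VS at 0.5 µM final for 1 h. Values are average log2 ratios of fragment over vehicle by unpaired t-test, based on global-median-normalised Spectronaut label-free quantities from proteins with ≥2 unique peptides.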

USP46 = USP46 (UniProt P62068)
USP46, sequence (P62068 whole entry): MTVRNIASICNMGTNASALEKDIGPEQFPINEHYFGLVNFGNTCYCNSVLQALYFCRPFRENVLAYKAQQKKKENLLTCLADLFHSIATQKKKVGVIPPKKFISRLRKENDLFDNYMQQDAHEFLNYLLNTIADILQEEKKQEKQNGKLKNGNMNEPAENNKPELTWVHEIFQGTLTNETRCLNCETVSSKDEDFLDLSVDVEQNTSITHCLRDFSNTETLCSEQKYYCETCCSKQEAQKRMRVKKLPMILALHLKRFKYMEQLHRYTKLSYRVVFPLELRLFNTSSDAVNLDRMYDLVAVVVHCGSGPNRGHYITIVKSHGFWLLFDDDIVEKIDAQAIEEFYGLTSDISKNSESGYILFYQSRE
In short: as §1

USP47 = biological target: T2, USP47 (UniProt Q96K76)
T2 sequence (whole entry): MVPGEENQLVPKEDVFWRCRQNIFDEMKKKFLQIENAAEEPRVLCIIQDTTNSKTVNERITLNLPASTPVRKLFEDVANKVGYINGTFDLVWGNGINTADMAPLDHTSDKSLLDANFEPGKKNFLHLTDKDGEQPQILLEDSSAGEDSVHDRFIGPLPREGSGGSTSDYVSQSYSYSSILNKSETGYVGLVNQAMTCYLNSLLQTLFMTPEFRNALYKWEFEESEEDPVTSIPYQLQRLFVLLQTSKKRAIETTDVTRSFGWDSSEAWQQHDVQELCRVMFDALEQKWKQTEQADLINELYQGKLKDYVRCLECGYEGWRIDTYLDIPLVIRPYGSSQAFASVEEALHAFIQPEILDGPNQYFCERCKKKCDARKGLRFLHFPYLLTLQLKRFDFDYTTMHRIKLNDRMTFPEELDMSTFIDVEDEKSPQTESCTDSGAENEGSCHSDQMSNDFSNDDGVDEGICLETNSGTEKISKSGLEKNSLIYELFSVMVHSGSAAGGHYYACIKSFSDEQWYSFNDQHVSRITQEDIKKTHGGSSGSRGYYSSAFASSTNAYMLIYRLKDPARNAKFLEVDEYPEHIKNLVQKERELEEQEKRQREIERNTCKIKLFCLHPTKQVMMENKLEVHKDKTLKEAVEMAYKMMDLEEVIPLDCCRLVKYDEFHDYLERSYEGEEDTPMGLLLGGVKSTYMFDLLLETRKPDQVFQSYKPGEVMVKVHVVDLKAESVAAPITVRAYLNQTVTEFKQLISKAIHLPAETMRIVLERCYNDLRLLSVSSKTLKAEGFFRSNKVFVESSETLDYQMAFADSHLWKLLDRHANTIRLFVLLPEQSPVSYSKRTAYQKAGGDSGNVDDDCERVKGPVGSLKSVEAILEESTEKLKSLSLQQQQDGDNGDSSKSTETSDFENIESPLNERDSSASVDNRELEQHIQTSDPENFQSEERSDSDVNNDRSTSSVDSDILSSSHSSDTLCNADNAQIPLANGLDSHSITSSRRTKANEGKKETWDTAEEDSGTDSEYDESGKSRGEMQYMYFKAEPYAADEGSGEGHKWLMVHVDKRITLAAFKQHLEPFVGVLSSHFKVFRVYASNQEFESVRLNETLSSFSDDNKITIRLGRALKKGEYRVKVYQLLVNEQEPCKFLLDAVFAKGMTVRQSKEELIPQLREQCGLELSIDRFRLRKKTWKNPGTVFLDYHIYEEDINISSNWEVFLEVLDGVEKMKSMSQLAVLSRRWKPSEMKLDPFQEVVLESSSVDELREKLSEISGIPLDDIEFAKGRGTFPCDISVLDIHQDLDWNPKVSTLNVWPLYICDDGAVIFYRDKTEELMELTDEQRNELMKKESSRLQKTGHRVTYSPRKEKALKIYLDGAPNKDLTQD
In short: as §1

USP48 = biological target: T3, USP48 (UniProt Q86UV5)
T3 sequence (whole entry): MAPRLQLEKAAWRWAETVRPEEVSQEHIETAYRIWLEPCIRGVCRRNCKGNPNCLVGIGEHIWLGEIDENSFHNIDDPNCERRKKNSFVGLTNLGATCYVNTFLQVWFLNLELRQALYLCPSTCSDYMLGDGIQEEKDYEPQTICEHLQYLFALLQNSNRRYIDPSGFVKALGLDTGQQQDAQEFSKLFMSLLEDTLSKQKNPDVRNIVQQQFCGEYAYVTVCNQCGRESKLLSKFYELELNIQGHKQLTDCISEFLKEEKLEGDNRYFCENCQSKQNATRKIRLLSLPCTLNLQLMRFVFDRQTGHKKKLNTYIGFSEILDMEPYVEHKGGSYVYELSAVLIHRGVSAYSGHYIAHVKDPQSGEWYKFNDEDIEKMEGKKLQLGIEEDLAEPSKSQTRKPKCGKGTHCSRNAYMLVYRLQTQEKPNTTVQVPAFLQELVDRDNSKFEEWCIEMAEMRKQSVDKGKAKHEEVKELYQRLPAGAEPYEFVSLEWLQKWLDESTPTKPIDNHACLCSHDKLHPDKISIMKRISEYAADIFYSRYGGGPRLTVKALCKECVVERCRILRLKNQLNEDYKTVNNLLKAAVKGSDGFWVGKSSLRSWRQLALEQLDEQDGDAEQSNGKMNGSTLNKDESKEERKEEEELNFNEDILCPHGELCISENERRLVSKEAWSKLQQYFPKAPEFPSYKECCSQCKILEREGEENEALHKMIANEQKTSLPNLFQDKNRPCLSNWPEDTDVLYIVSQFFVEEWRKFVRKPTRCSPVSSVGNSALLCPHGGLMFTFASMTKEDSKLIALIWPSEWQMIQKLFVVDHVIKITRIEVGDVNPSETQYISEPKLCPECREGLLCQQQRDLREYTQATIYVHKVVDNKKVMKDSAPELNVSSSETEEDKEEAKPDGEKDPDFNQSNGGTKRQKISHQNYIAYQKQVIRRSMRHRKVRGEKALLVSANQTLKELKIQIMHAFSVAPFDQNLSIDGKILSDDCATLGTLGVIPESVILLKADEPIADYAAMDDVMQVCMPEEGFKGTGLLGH
In short: as §1

USP5 = biological target: T4, USP5 (UniProt P45974)
T4 sequence (whole entry): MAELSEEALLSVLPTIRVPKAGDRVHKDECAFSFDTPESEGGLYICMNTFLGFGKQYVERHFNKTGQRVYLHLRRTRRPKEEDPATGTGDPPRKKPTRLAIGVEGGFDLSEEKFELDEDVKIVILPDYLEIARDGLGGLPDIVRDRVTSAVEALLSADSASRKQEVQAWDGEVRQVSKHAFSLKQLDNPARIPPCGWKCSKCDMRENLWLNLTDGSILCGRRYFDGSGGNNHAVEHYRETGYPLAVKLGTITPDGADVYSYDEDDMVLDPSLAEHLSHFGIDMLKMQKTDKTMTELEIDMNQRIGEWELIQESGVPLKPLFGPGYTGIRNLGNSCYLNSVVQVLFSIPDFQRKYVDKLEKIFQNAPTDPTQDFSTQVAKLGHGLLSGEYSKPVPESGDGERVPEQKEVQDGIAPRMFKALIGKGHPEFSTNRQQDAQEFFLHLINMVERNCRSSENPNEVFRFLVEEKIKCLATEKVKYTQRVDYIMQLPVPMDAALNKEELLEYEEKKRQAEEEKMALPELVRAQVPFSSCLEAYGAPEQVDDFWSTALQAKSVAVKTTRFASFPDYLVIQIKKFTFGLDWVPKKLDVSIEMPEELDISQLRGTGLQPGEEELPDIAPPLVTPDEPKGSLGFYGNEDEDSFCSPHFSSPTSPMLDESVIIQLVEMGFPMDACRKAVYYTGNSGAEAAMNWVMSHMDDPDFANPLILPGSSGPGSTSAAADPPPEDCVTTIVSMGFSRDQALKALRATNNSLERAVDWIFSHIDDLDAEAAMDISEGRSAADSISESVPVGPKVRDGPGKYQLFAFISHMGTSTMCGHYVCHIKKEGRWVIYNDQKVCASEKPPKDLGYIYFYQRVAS
In short: as §1

USP54 = USP54 (UniProt Q70EL1)
USP54, sequence (Q70EL1 whole entry): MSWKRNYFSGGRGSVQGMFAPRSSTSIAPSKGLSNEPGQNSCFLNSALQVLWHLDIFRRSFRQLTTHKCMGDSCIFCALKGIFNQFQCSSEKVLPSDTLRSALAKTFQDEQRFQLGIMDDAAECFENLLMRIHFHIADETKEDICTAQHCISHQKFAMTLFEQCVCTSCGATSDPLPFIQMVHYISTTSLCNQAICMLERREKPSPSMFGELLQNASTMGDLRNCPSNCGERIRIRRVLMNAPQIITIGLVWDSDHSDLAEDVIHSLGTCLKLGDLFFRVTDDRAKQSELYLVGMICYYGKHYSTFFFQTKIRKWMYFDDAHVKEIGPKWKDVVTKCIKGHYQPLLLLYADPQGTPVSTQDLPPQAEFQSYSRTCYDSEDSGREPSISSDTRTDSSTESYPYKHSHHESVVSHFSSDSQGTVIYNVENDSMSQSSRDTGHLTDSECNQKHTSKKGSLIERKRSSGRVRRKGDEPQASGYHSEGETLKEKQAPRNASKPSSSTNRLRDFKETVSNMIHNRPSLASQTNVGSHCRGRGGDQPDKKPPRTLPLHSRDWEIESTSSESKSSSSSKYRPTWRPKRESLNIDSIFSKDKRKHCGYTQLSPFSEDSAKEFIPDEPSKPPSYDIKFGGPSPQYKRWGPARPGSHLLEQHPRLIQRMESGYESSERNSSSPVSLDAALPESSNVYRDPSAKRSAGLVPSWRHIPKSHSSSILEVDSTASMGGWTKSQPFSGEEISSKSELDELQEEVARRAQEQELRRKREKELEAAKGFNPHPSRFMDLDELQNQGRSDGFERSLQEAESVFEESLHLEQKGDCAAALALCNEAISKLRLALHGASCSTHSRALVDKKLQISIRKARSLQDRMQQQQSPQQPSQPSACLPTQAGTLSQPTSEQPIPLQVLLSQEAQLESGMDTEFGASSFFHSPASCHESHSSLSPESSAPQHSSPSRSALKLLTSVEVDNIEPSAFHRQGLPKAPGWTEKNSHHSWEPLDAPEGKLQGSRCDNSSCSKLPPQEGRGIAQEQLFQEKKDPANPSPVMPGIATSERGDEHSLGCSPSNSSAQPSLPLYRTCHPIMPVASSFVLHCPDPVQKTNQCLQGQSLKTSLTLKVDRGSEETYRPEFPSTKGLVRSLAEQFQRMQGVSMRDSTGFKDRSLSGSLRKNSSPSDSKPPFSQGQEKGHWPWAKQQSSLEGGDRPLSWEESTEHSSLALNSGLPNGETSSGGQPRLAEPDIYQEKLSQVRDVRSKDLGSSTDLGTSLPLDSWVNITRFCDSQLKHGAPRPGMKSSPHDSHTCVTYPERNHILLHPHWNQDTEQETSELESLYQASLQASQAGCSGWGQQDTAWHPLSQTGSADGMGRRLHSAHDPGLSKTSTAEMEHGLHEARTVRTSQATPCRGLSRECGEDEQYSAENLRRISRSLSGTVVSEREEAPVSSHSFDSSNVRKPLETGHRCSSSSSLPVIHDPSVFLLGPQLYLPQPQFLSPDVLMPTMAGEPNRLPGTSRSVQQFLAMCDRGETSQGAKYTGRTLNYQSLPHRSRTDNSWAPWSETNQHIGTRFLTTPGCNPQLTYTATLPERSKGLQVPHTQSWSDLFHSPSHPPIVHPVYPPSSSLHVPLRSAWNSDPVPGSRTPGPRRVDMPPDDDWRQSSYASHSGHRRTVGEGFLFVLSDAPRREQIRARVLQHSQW
In short: as §1

USP7 = USP7 (UniProt Q93009)
USP7, sequence (Q93009 whole entry, looked up): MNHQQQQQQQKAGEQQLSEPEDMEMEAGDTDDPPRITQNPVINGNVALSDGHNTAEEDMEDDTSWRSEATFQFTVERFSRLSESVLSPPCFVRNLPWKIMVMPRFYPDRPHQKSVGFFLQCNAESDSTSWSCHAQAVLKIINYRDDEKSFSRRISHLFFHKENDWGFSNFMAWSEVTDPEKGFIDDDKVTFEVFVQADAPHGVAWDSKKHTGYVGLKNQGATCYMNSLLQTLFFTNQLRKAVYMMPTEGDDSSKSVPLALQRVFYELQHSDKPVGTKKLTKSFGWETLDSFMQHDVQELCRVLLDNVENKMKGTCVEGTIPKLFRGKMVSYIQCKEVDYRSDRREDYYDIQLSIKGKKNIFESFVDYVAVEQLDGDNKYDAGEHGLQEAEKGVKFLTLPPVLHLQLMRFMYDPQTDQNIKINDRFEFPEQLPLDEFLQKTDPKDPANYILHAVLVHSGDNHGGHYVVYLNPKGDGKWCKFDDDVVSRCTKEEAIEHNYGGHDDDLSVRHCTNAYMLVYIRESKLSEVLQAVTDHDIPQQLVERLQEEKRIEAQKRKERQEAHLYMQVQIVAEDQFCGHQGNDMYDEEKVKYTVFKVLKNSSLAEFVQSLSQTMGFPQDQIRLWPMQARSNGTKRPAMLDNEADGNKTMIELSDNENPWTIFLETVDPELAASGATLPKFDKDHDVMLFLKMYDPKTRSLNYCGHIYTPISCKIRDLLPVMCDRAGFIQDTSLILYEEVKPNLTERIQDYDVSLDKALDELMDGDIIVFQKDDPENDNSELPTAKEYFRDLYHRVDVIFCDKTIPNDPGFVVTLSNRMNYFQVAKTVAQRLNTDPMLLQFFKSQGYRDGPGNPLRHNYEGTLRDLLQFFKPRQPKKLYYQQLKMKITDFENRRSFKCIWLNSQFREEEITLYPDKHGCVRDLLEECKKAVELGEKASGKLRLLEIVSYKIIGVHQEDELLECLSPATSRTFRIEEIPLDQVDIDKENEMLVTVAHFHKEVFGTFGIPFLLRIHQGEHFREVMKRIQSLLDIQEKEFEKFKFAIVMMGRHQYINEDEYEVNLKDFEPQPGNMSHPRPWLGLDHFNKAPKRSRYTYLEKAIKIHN
In short: as §1

USP8 = biological target: T5, USP8 (UniProt P40818)
T5 sequence (whole entry): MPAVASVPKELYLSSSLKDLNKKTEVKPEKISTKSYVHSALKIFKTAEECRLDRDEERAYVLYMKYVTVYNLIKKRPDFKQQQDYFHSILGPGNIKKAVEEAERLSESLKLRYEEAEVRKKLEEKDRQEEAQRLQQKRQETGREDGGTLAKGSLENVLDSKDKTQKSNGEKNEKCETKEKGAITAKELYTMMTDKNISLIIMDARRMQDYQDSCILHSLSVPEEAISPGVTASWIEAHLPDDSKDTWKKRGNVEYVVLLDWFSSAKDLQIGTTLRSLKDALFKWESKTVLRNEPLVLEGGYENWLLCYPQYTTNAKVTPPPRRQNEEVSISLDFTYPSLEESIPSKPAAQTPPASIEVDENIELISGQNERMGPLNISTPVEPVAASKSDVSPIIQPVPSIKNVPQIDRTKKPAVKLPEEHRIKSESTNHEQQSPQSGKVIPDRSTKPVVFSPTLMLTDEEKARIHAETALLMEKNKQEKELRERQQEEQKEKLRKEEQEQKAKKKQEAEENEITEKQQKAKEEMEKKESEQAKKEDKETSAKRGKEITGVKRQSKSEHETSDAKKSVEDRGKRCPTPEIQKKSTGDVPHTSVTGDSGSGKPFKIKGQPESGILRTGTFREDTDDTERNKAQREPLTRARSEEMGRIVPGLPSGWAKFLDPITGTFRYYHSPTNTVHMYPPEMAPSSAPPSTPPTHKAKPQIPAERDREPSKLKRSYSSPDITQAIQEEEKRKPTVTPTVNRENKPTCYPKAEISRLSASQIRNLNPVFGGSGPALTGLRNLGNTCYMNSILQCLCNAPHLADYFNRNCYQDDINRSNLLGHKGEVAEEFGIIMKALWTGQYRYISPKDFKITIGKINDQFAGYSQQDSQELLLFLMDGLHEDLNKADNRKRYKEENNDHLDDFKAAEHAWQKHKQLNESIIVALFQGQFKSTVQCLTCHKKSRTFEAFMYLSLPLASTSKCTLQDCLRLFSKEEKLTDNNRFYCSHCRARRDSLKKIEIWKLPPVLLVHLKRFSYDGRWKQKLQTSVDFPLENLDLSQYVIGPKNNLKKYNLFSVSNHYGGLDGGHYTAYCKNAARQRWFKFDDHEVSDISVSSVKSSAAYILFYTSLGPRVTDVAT
In short: as §1

USP9X = USP9X (UniProt Q93008)
In short: as §1

UniProt O00487 = biological target: UniProt O00487
UniProt O00487, sequence (O00487 whole entry): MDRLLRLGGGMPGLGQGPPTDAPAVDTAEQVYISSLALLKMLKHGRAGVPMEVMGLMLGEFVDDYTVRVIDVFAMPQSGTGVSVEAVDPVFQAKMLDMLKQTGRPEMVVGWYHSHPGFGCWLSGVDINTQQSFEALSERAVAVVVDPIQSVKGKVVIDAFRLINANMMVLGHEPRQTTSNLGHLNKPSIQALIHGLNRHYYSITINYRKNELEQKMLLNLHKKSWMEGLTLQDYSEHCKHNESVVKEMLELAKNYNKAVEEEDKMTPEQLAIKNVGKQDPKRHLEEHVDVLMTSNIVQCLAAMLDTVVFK
In short: as §1

Measured: log2 ratio of Biotin-Ahx-Ub-VS probe labelling

O=C(CCl)N1CCC(O)(Cc2ccc(F)cc2)C1 (stereo not given)
inactive: USP42 0.0317 | USP46 -0.0773 | USP47 -0.574 | USP48 -0.434 | USP5 0.465 | USP54 -0.501 | USP7 -0.133 | USP8 -0.169 | USP9X 0.0751 | UniProt O00487 -0.0616

Source: the supplement of paper PMC11732987, “Enantioselective OTUD7B fragment discovery through chemoproteomics screening and high-throughput optimisation” (Communications Chemistry, 2025)
